Measured values from PubChem BioAssay (Tox21).
Several values for one entry are separate records, joined by “and”; a condition that tells them apart may be missing. Equal entries are not always repeated. Inconclusive results are not listed. Where a structure was tested more than once in an assay, its records may differ in their call. Activity calls are given as the source filed them. Unless noted, calls come from the whole dose curve; as a rule, active = well fitted curve in the direction sought with a large enough effect in the repeat runs; inconclusive = weak or mixed curves; inactive = no such curve, though single readings can be large; an effect the other way counts as inactive or inconclusive.

Experiments:
[1] = A CellTox Green Cytotoxicity Assay to monitor cytotoxicity in HepG2 cells - 0 hour (AID 1224882); note: nearly all actives have a fitted effect of over 35% in size
Procedure, shortened: (§1)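 Nonlytic assay: viable cells exclude the dye, so fluorescence scales with cell death. HepG2 at 600 cells/well, compounds added after 5 h, signal read across 40 h.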

[2] = A CellTox Green Cytotoxicity Assay to monitor cytotoxicity in HepG2 cells - 32 hour (AID 1224883); note: nearly all actives have a fitted effect of over 50% in size; note: potency is the fitted concentration of half-maximal effect
Procedure, shortened: as §1

[3] = A CellTox Green Cytotoxicity Assay to monitor cytotoxicity in HEK293 cells - 8 hour (AID 1224884); note: nearly all actives have a fitted effect of over 35% in size; note: potency is the fitted concentration of half-maximal effect
Procedure, shortened: (§2)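 Seeding of HEK293 cells together with cytotoxicity dye preceded a 5 h incubation at 37 C/5% CO2. Test compounds in DMSO were then added and fluorescence monitored across 40 h.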

[4] = qHTS RealTime-Glo MT Cell Viability Assay in HepG2 cells - 16 hour (AID 1224885); note: nearly all actives have a fitted effect of over 50% in size
Procedure, shortened: (§3)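 HepG2 suspension premixed with RealTime-Glo reagents is plated at 600 cells per well and left 5 h at 37 C/5% CO2. Compounds in DMSO then go in, and bioluminescence reflecting viable cell number is recorded over 40 h.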

[5] = qHTS RealTime-Glo MT Cell Viability Assay in HEK293 cells - 24 hour (AID 1224886); note: nearly all actives have a fitted effect of over 50% in size; note: potency is the fitted concentration of half-maximal effect
Procedure, shortened: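 Reads taken at 0, 8, 16, 24, 32 and 40 h from the same wells. HEK293 cells (600/well) carried RealTime-Glo reagents from seeding, with compound added after a 5 h settle at 37 C.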

[6] = qHTS RealTime-Glo MT Cell Viability Assay in HEK293 cells - 8 hour (AID 1224887); note: nearly all actives have a fitted effect of over 50% in size; note: potency is the fitted concentration of half-maximal effect
Procedure, shortened: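 Tox21 screen in HEK293 using RealTime-Glo MT chemistry, with cells and reagent co-dispensed. Luminescence proportional to viable cell number was captured at intervals during 40 h compound exposure at 37 C.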

[7] = A CellTox Green Cytotoxicity Assay to monitor cytotoxicity in HEK293 cells - 16 hour (AID 1224888); note: nearly all actives have a fitted effect of over 35% in size
Procedure, shortened: as §2

[8] = qHTS RealTime-Glo MT Cell Viability Assay in HepG2 cells - 0 hour (AID 1224889); note: nearly all actives have a fitted effect of over 50% in size
Procedure, shortened: as §3

[9] = A CellTox Green Cytotoxicity Assay to monitor cytotoxicity in HepG2 cells - 8 hour (AID 1224890); note: nearly all actives have a fitted effect of over 45% in size
Procedure, shortened: as §1

[10] = qHTS assay to identify small molecule antagonists of the estrogen receptor alpha (ER-alpha) signaling pathway using the BG1 cell line in the presence of 0.1 nM 17-beta-estradiol - cell viability counter screen (AID 1259241); note: nearly all actives have a fitted effect of over 40% in size; note: potency is the fitted concentration of half-maximal effect
Procedure, shortened: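 VM7Luc4E2 cells (endogenous full-length ER-alpha, 4xERE-luciferase), cultured 5 days in charcoal-stripped serum, exposed to compounds with 0.1 nM 17beta-estradiol (final) for 22 hr at 37C. Viability read in same wells as live-cell protease fluorescence after 30 min.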

[11] = qHTS assay to identify small molecule antagonists of the androgen receptor (AR) signaling pathway using the MDA cell line in the presence of 0.5 nM R1881 - cell viability counter screen (AID 1259242); note: nearly all actives have a fitted effect of over 45% in size
Procedure, shortened: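 R1881 at 0.5 nM final stimulated MDA-kb2 cells during 16 hr compound treatment at 37C. Cytotoxicity read: CellTiter-Fluor fluorescence after 30 min.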

[12] = target: Estrogen receptor (Homo sapiens) (UniProt P03372); experiment: qHTS assay to identify small molecule antagonists of the estrogen receptor alpha (ER-alpha) signaling pathway using the BG1 cell line in the presence of 0.1 nM 17-beta-estradiol (AID 1259244); note: nearly all actives have a fitted effect of over 50% in size; note: potency is the fitted concentration of half-maximal effect
Procedure, shortened: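 VM7Luc4E2; 4xERE-luciferase; 0.1 nM E2 final; 22 h co-incubation, 37C; ONE-Glo luminescence after 30 min at room temperature.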

[13] = qHTS assay to identify small molecule phospholipidosis (PLD) inducers (AID 1259344; active = well fitted curve in the direction sought with a large enough effect; an effect the other way counts as inactive or inconclusive)
Procedure, shortened: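 Phospholipidosis is scored by imaging LipidTOX-stained pits in HepG2 cells exposed to compound for 24 h at 37 C; pit counts and integrated intensities per well and per cell serve as outputs.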

[14] = qHTS assay to identify small molecule HDAC inhibitors (AID 1259364);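 note: wild-type HCT-116 cells with endogenous class I/II HDAC activity; top concentration of the series differs between compounds; nearly all actives have a fitted effect of over 45% in size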
Procedure, shortened: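 Relative class I and II HDAC activity is taken from the luminogenic signal in HCT-116 cells, with compound exposure 2 hr and reagent development 30 min at room temperature.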

[15] = qHTS assay to identify small molecule HDAC inhibitors - cell viability counter screen (AID 1259365)
Procedure, shortened: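 Wild-type HCT-116 cells, 1,500/well, cultured overnight, then compound-treated 2 h at 37 C. Viability measured as ATP luminescence with CellTiter-Glo after 30 min at room temperature.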

[16] = qHTS assay to identify small molecule agonists of the sonic hedgehog signaling (Shh) pathway - cell viability counter screen (AID 1259366); note: nearly all actives have a fitted effect of over 50% in size; note: potency is the fitted concentration of half-maximal effect
Procedure, shortened: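 NIH/3T3-derived Gli1-Luc reporter cells, 2,000 per well, received compound after 4 h and were treated about 23 h at 37C. Viability measured in the same wells by CellTiter-Fluor fluorescence after 1 h.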

[17] = qHTS assay to identify small molecule antagonists of the sonic hedgehog signaling (Shh) pathway - cell viability counter screen (AID 1259367); note: nearly all actives have a fitted effect of over 55% in size; note: potency is the fitted concentration of half-maximal effect
Procedure, shortened: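 Cells: 3T3 Gli1-Luc, 2,000/well, 4 hr pre-incubation. Compounds in DMSO, then conditioned medium. Incubation 24 hr, 37C, 5% CO2. CellTiter-Fluor at 23 hr, 1 hr, fluorescence.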

[18] = qHTS assay to identify small molecule agonists of the sonic hedgehog signaling (Shh) pathway (AID 1259368; calls by dose curve;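 note: NIH/3T3-derived 3T3Gli1-Luc cells carrying a stable Gli1-driven firefly luciferase reporter; series mostly up to about 92 µM; nearly all actives have a fitted effect of over 15% in size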)
Procedure, shortened: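 Mouse fibroblast (NIH/3T3) reporter cells with stably integrated Gli1-Luc were treated 24 hr with compound; firefly luciferase luminescence served as the read-out.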

[19] = A CellTox Green Cytotoxicity Assay to monitor cytotoxicity in HEK293 cells - 32 hour (AID 1224881); note: nearly all actives have a fitted effect of over 40% in size
Procedure, shortened: as §2

[20] = target: Androgen receptor (Homo sapiens) (UniProt P10275); experiment: qHTS assay to identify small molecule antagonists of the androgen receptor (AR) signaling pathway using the MDA cell line in the presence of 0.5 nM R1881 (AID 1259243); note: nearly all actives have a fitted effect of over 50% in size
Procedure, shortened: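 We exposed MDA-kb2 cells to compounds under 0.5 nM R1881 stimulation for 16 hr at 37C and quantified MMTV-driven luciferase by luminescence.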
% is set by controls: 0 for no effect and ±100 for the full control effect.

Androgen receptor (Homo sapiens), sequence (P10275 whole entry, looked up): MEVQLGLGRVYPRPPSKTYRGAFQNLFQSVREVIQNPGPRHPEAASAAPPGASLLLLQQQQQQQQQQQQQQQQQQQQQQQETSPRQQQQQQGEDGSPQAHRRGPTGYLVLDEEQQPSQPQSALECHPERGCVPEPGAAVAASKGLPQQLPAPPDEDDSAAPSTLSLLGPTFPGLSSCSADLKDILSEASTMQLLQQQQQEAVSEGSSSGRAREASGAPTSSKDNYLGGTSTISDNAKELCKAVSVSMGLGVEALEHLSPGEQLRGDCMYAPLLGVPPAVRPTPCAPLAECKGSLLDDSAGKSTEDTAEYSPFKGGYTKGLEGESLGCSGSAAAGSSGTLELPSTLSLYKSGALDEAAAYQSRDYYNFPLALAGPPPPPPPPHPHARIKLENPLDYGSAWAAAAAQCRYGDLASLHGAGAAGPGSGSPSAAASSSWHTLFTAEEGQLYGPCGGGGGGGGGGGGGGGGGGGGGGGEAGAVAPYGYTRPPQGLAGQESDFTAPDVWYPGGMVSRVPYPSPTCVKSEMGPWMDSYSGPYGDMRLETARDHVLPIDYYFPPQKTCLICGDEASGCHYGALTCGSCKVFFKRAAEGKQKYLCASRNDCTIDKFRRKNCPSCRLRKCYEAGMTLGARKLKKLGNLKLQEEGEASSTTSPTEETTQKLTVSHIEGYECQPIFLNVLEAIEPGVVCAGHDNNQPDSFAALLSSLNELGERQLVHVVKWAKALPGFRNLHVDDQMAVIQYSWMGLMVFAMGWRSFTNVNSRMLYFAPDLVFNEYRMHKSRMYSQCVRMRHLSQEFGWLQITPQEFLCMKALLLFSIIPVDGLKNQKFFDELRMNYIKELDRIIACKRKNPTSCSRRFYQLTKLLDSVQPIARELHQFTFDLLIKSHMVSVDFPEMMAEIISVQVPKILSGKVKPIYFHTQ
Estrogen receptor (Homo sapiens), sequence (P03372 whole entry, looked up): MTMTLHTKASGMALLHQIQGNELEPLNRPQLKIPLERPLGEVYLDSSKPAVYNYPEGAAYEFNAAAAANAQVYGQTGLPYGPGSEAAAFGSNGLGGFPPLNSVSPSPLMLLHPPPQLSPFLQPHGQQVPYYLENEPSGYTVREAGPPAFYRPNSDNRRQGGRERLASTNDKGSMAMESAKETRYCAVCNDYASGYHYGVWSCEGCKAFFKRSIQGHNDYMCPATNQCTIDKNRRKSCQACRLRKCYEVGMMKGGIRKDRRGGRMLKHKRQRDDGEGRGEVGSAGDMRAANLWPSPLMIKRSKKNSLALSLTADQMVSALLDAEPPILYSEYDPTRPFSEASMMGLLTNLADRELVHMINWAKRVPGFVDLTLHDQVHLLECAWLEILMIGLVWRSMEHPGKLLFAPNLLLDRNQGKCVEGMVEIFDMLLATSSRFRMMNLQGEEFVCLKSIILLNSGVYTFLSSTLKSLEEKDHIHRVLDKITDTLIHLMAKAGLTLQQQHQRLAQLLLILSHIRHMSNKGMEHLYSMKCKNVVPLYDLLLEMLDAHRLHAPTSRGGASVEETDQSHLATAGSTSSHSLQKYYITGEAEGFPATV

CS(=O)(=O)OCCCCOS(C)(=O)=O
inactive: Potency [1] | Potency [2] | Potency [3] | Potency [4] | Potency [5] | Potency [6] | Potency [7] | Potency [8] | Potency [9] | Potency [10] | Potency [11] | Potency [12] | Potency [13] | Potency [14] | Potency [15] | Potency [16] | Potency [17] | outcome [18]

CC1(C)S[C@@H]2[C@H](NC(=O)[C@H](N)c3ccccc3)C(=O)N2[C@H]1C(=O)O
inactive: Potency [19] | Potency [2] | Potency [3] | Potency [7] | Potency [9] | Potency [10] | Potency [11] | Potency [14] | Potency [15] | Potency [16] | Potency [17] | outcome [18]

CCOC(N)=O
inactive: Potency [1] | Potency [2] | Potency [3] | Potency [4] | Potency [5] | Potency [6] | Potency [7] | Potency [8] | Potency [9] | Potency [10] | Potency [11] | Potency [12] | Potency [13] | Potency [14] | Potency [16] | Potency [17] | outcome [18]

O=c1[nH]cnc2c1ncn2[C@H]1CC[C@@H](CO)O1
inactive: Potency [1] | Potency [2] | Potency [3] | Potency [4] | Potency [5] | Potency [6] | Potency [7] | Potency [8] | Potency [9] | Potency [10] | Potency [11] | Potency [12] | Potency [13] | Potency [14] | Potency [15] | Potency [16] | Potency [17] | outcome [18]

CC(=O)Nc1c(I)c(NC(C)=O)c(I)c(C(=O)O)c1I
inactive: Potency [19] | Potency [2] | Potency [3] | Potency [4] | Potency [5] | Potency [6] | Potency [7] | Potency [8] | Potency [9] | Potency [10] | Potency [11] | Potency [13] | Potency [14] | Potency [16] | Potency [17] | outcome [18]

C=CCc1ccc(O)c(OC)c1
inactive: Potency [1] | Potency [2] | Potency [3] | Potency [4] | Potency [5] | Potency [6] | Potency [7] | Potency [9] | Potency [10] | Potency [11] | Potency [12] | Potency [13] | Potency [14] | Potency [15] | Potency [16] | Potency [17] | outcome [18]

C/C=C/C=C/C(=O)O
inactive: Potency [1] | Potency [2] | Potency [3] | Potency [4] | Potency [5] | Potency [6] | Potency [7] | Potency [8] | Potency [9] | Potency [10] | Potency [11] | Potency [13] | Potency [14] | Potency [15] | Potency [16] | Potency [17] | outcome [18]

C=C1CC[C@H](O)C/C1=C\C=C1/CCC[C@]2(C)[C@@H]([C@H](C)CCCC(C)C)CC[C@@H]12
inactive: Potency [19] | Potency [2] | Potency [3] | Potency [4] | Potency [7] | Potency [9] | Potency [10] | Potency [11] | Potency [13] | Potency [14] | Potency [15] | outcome [18]
active: Potency [5] 43.2 µM | Potency [6] 24.3 µM

Cc1ncc([N+](=O)[O-])n1C
48.3 µM (active) and inactive: Potency [3]
inactive: Potency [1] | Potency [2] | Potency [4] | Potency [5] | Potency [6] | Potency [7] | Potency [9] | Potency [10] | Potency [11] | Potency [12] | Potency [14] | Potency [15] | Potency [16] | Potency [17] | outcome [18]

CC(C)NCC(O)c1ccc(O)c(O)c1 (stereo not drawn)
inactive: Potency [19] | Potency [2] | Potency [3] | Potency [4] | Potency [6] | Potency [7] | Potency [8] | Potency [9] | Potency [10] | Potency [11] | Potency [13] | Potency [14] | Potency [15] | Potency [16] | Potency [17] | outcome [18]
48.4 µM (active) and inactive: Potency [5]

C[C@](N)(Cc1ccc(O)c(O)c1)C(=O)O
inactive: Potency [1] | Potency [2] | Potency [3] | Potency [4] | Potency [5] | Potency [6] | Potency [7] | Potency [9] | Potency [10] | Potency [11] | Potency [13] | Potency [14] | Potency [16] | Potency [17] | outcome [18]

Cn1c(=O)c2c(ncn2C)n(C)c1=O
inactive: Potency [2] | Potency [3] | Potency [4] | Potency [5] | Potency [6] | Potency [7] | Potency [8] | Potency [9] | Potency [11] | Potency [13] | Potency [14] | Potency [16] | outcome [18]
55.1 µM (active) and inactive: Potency [17]

NC(=O)n1c(O)c(C(=O)c2cccs2)c2cc(Cl)ccc21
active: Potency [10] 16.8 µM | Potency [12] 13.3 µM
inactive: Potency [1] | Potency [2] | Potency [3] | Potency [4] | Potency [5] | Potency [6] | Potency [7] | Potency [9] | Potency [13] | Potency [14] | Potency [15] | outcome [18]

O=C(O)CC(O)C(=O)O (stereo not drawn)
inactive: Potency [2] | Potency [3] | Potency [4] | Potency [5] | Potency [6] | Potency [7] | Potency [9] | Potency [10] | Potency [11] | Potency [13] | Potency [14] | Potency [15] | Potency [16] | Potency [17] | outcome [18]

O=c1[nH]cc(F)c(=O)[nH]1
inactive: Potency [3] | Potency [4] | Potency [5] | Potency [6] | Potency [7] | Potency [8] | Potency [9] | Potency [11] | Potency [13] | Potency [14] | Potency [16] | Potency [17] | outcome [18]
45.3 µM (active) and inactive: Potency [2]
12.7 µM (active) and inactive: Potency [12]

C1=CC2C3C=CC(C3)C2C1 (stereo not drawn)
inactive: Potency [2] | Potency [4] | Potency [5] | Potency [6] | Potency [9] | Potency [10] | Potency [11] | PLD induction [13] -3.38% [at 3.15 µM] | Potency [14] | Potency [15] | Potency [16] | Potency [17] | outcome [18]
active: Potency [3] 54 µM

Nc1ccc(O)c([N+](=O)[O-])c1
inactive: Potency [2] | Potency [3] | Potency [4] | Potency [6] | Potency [7] | Potency [9] | Potency [13] | Potency [15] | outcome [18]
active: Potency [16] 43.3 µM | Potency [17] 30.6 µM

CC(O)(P(=O)(O)O)P(=O)(O)O
inactive and 436 nM (active): Potency [5]
inactive: Potency [1] | Potency [2] | Potency [3] | Potency [4] | Potency [6] | Potency [7] | Potency [9] | Potency [10] | Potency [11] | Potency [13] | Potency [14] | Potency [15] | Potency [16] | Potency [17] | outcome [18]

CCCCC1(COC(=O)CCC(=O)O)C(=O)N(c2ccccc2)N(c2ccccc2)C1=O
inactive: Potency [2] | Potency [3] | Potency [4] | Potency [5] | Potency [6] | Potency [7] | Potency [8] | Potency [9] | Potency [10] | Potency [11] | Potency [20] | Potency [12] | Potency [13] | Potency [14] | Potency [16] | Potency [17] | outcome [18]
